# SARS PLP yeast: blocks SARS-CoV papain-like protease in a yeast assay | S. cerevisiae expressing SARS-CoV PLpro, growth rescue | Potency, µM (series often up to 32.9 µM), inactives show top-dose activity, positive = growth rescue, actives largely listed as activators | 0.19% of 330,000 active; calls by dose curve; note: 0% is about no effect; nearly all actives have a fitted effect of over 55% in size
# Pf growth 48h: inhibits P. falciparum growth in the first generation, 48 h; P. falciparum luciferase growth in erythrocytes, 48 h; Potency, µM (highest dose often 28.7 µM), for inactives: at the top dose activity change, negative = inhibition, usual class: inhibitors; 5.9% of 310,000 active; AID 504832; note: % is set by controls: 0 for no effect and ±100 for the full control effect
#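 A one-generation exposure of luciferase-tagged malaria parasites in RPMI 1640/Albumax erythrocyte culture, 37 C and 5% CO2. Inhibition is inferred from decreased luminescence after adding detection reagent.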
# AMA1-RON2 inh: AMA1-RON2 (P. falciparum) interaction inhibition; AlphaScreen AMA1-biotinylated RON2 peptide binding; Potency, µM (top dose mostly 58.2 µM), for the others: at the top dose activity change, negative = inhibition, usual class: inhibitors; 0.2% of 360,000 active;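 note: 0% = vehicle wells and -100% = peptide control; nearly all actives have a fitted effect of over 45% in size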
#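 AMA1 (3D7) with his tag at 25 nM final met compounds first, then biotinylated RON2 peptide at 25 nM; detection used donor plus acceptor beads, 10 µg/mL apiece, read by AlphaScreen after 30 min at room temperature.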
# Pf growth 96h: P. falciparum growth inhibition at 96 hours | 6.9% of 320,000 active | P. falciparum luciferase reporter growth, 96 h | Potency, µM (doses to about 28.7 µM), without a hit: at the highest dose activity change, negative = inhibition, hits mostly inhibitors; note: % is set by controls: 0 for no effect and ±100 for the full control effect
#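 P. falciparum expressing integrated firefly luciferase, in erythrocytes at 2% hematocrit, 0.05% parasitemia, incubated with compounds 96 h at 37 C, 5% CO2. Growth inhibition read as loss of luminescence; two-generation exposure targets delayed-death apicoplast inhibitors.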
# An asterisk follows results filed as active; ? = inconclusive; / = no result given; [ ] = remark or other dose. Sampled rows, rich in hits. Any-hit rate of the full collection: about 9.4%. Unless noted, calls come from the whole dose curve; as a rule, active = well fitted curve in the direction sought with a large enough effect; inconclusive = small, poorly fitted or top-dose-only effect, or another doubt; inactive = no such curve, though single readings can be large; an effect the other way counts as inactive or inconclusive. Potency is the fitted concentration of half-maximal effect.
SMILES,SARS PLP yeast,Pf growth 48h,AMA1-RON2 inh,Pf growth 96h
CO[C@@H]1CN(C)C(=O)c2ccc(NC(C)=O)cc2OC[C@@H](C)N(C(=O)NC2CCCCC2)C[C@H]1C,/,/,4%,/
O=C(c1cnn2c(C(F)F)cc(-c3ccccc3)nc12)N1CCN2CCCC2C1 (stereo not given),2%,?,5%,/
CC(=O)c1ccc(S(=O)(=O)N(C)CC(=O)Nc2cc(C)on2)cc1,12%,2%,10%,6%
Cc1ccccc1OCCC(=O)Nc1cc(S(=O)(=O)N2CCCCC2)ccc1N1CCN(C)CC1,/,/,-4%,/
CCn1cc(C=C2C(=O)N(C)C(=O)N(C)C2=O)c2ccccc21,2%,-30%,-9%,0.12µM*
C#CCOCCOCCOCCNc1nc(N2CCN(C(=O)Cn3cc(CCCCN)nn3)CC2)nc(N2CCN(C(=O)[C@H](C)n3cc(CCC(=O)O)nn3)CC2)n1,/,/,12%,/
Cc1cc(C2=NNC(=NCc3ccccc3)SC2)c(C)n1-c1c(C)n(C)n(-c2ccccc2)c1=O,-4%,12µM*,69%,?
Cc1ccc(Nc2nc(-c3ccc(S(=O)(=O)N4CCCC4)cc3)cs2)cc1C,-5%,1.9µM*,-19%,1.7µM*
CCOc1ccc(S(=O)(=O)N(C)CC(=O)N2CCCC2)cc1,2%,5%,-7%,0%
O=C(Cc1coc2ccc3ccccc3c12)N1CCN(c2ncccn2)CC1,2%,?,3%,8.3µM*
COc1cc(/C=C2/CCCC(C(=O)C(F)(F)F)=C2O)ccc1O,2%,12%,8%,32%
CC(C)n1c(=O)c(C=Nc2ccc(F)cc2)c(O)n(Cc2ccco2)c1=O,13%,15µM*,2%,?
CCn1c(SCC(N)=O)nc2cc(S(=O)(=O)N3CCOCC3)ccc21,1%,0%,1%,2%
COc1cccc(OCc2cc(C(=O)N(C)CCOc3ccc(C)cc3)no2)c1,-2%,-3%,33%,?
CCOc1ccc(NC(=O)CC2C(=O)NCCN2C(=O)Nc2ccccc2)cc1 (stereo not given),-4%,5%,-3%,15µM*
O=C(Nc1ccccc1)N1CCN(c2ncccn2)CC1,-4%,-16%,10%,6%
CCN(CC)S(=O)(=O)c1ccc(N2CCOCC2)c(NC(=O)c2cccc3c(=O)c(C)c(-c4ccccc4)oc23)c1,/,/,0%,/
Cc1oc(-c2cccc(Cl)c2)nc1CN1CCC(C(=O)N2CCN(c3ccccc3F)CC2)CC1,0%,?,7%,12%
COc1ccc(C2c3ccc(O)cc3Oc3ncn(CC(C)C)c(=N)c32)cc1 (stereo not given),1%,5.2µM*,-1%,-2%
COc1ccc(-c2nnc(SCC(=O)N(C)C3CCS(=O)(=O)C3)n2C(C)C)cc1 (stereo not given),0%,/,3%,/
CCC(c1nnnn1C(C)(C)CC)N(CCCO)Cc1cc2cc(C)cc(C)c2[nH]c1=O (stereo not given),3%,8.3µM*,-7%,10µM*
Cc1nc(NC(=O)c2ccccc2)sc1-c1csc(Nc2ccc(Cl)cc2Cl)n1,4%,10µM*,/,3.3µM*
Cc1ccccc1NC(=S)N(CCc1c(C)[nH]c2ccc(F)cc12)Cc1cccnc1,-4%,?,-1%,?
CCCCC[C@]12Cc3ccccc3C(O1)c1c(cc(C)oc1=O)O2,-4%[6.58 µM],23%[5.75 µM],/,0.67µM*
Cc1ccc(OCc2nnc(SCc3ccc(C#N)cc3)n2-c2ccc(C)cc2)cc1,-11%,13µM*,-14%,/
SMILES,SARS PLP yeast,Pf growth 48h,AMA1-RON2 inh,Pf growth 96h
COc1cc2ccccc2cc1C(=O)N1CC(C)CC(C)C1 (stereo not given),4%,0.33µM*,0%,0.29µM*
Cc1cccc(N2C(=O)N3[C@H](c4ccc(Br)cc4)[C@@H]4C(=O)N(C(C)(C)C)C(=O)[C@@H]4[C@]3(Cc3ccc(Cl)cc3)C2=O)c1,-10%,?,-1%,?
Cn1cc(CNCc2cnc3ccccn23)c(-c2ccc(Oc3ccccc3)cc2)n1,0%,?,28µM*,-4%
Cc1cc(C)c2cccc(N)c2n1,0%,22%,?,-59%
O=C(Nc1ccc(Cl)cn1)c1cccc(S(=O)(=O)N2CCOCC2)c1,16%,10%,31%,/
Cc1ccc(C(C(=O)NC2CCCC2)N(C(=O)c2csnn2)C2CC2)cc1 (stereo not given),1%,-21%,3%,29%
Fc1ccccc1Sc1ccccc1CNC1=NCCN1,-60%,?,17%,10µM*
CCN(CC)c1nc2ccccc2[nH]c1=O,-1%,-2%,-3%,46%
COc1cc2nc(N3CCNCC3)nc(N)c2cc1OC,-2%,?,?,/

# Screens (PubChem BioAssay)
